These results are taken from PubChem BioAssay AID1347431 (National Center for Advancing Translational Sciences (NCATS), 2020).

Structures are written as SMILES. The whole screen tested about 1,200 compounds, of which fewer than 10 were called active. Calls come from the whole dose curve; as a rule, active = well fitted curve in the direction sought with a large enough effect; inconclusive = small, poorly fitted or top-dose-only effect, or another doubt; inactive = no such curve, though single readings can be large or run the other way. Not all results are given here.

The assay is described as follows: Confirmatory qHTS assay for inhibitors of Activation Induced Cytidine Deaminase (AID): UDG signals. Conditions: UDG coupled enzyme activity counter-screen; series mostly up to 115 µM. The text has this: Assay Provider (PI) Patricia Gearhart Ph.D.
National Institute on Aging
National Institute of Health (NIH), Bethesda, MD
Assay Provider (PI) Rahul Kohli Ph.D.
Perelman School of Medicine
University of Pennsylvania, Philadelphia, PA
Activation-Induced Deaminase (AID) is a cytosine deaminase which converts cytosine into uracil within stretches of ssDNA. The presence of uracil in DNA initiates a cascade of mutagenic DNA repair to introduce point mutations and DNA double strand breaks. Specific targeting of AID to the immunoglobulin heavy chain loci (Igh) promotes mutagenesis in the antibody variable region for somatic hypermutation (SHM) or switch regions leading to class switch recombination (CSR). However, AID also plays a role in accumulating unnecessary mutations across the genome. Mis-targeting of AID results in the initiation of tumor development and leads to greater drug resistance among cancer cells when continually expressed. To identify an AID inhibitor, a small molecule library will be screened in collaboration with NCATS core facility at NIH. To confirm biological function, inhibitors will be examined in an in vitro murine B-cell activation assay and subsequent secondary validation screens. Top molecules will be further screened to identify inhibitory efficacy against a wild type primary splenocytes assay. Using these approaches, we hope to identify a small molecule with great efficacy and low toxicity for use as a molecular probe to further characterize AID's intricacies, or even as a therapeutic.
A FRET based analysis of cytosine deamination, was developed to identify potential inhibitors of AID catalytic activity. This screen has two signal output, Read 1 evaluates the AID inhibition response. The second readout (Read 2) evaluates UDG response and is uses as a counterscreen to exclude false positive inhibitors. Inhibition in AID and inactivity in the UDG signal is the desired outcome for this assay.
SEQUENCE No. (e.g., 1, 2, 3, etc.); […] (e.g., Cells, Incubation, Reagent, etc.); VALUE; DESCRIPTION
1a; Reagent; 3 uL; [4/3x] 1 uM AID/2.67 U/mL UDG
1b; Reagent; 3 uL; 2 U/mL UDG
1c; Reagent; 3 uL; 1 uM AID
2a; Compound; 46 nL; Follow-up plates (0.64 uM - 10 mM)
2b; Control; 46 nL; ATA ([…] - 10 mM)
3; Time; 10 min; incubation at room temperature
5; Time; 4 hr; incubation at room temperature
6; Reagent; 4 uL; [2x] 250 mM NaOH
7; Time; 15 sec; centrifuge at 1000 rpm
8; Time; 30 min; incubation at room temperature
9a; Detection; fluorescence (Read 1: AID); EnVision (PerkinElmer) plate reader, 540 excitation and 590 emission filters
9b; Detection; fluorescence (Read 2: UDG); EnVision (PerkinElmer) plate reader, 560 excitation and 665 emission filters
NOTES (numbers refer to sequence above)
1a; Reagents were dispensed in a medium-binding black solid-bottom Greiner plates (789176F) using a BioRptr liquid dispenser. Dispense 3 uL of [4/3x] 1 uM AID (provided by Kohli lab) and [4/3x] 2 U/mL UDG (NEB M0280L) into columns 1, 2, 5 to 48.
1b; Dispense 3 uL of [4/3x] 2 U/mL UDG into column 3.
1c; Dispense 3 uL of [4/3x] 1 uM AID into column 4.
2a; Compound (7-points [uM]: 0.64; 3.2; 16; 80; 400; 2,000; 10,000; […]) double pin-transferred (Dip Factor = 2) using the Kalypsys (Wako USA) pintool equipped with a 1536 pinhead for a final concentration range of 7.32 nM - 114 uM.
2b; 10 mM Aurintricarboxylic Acid (Sigma A1895) (ATA, 8-point, n = 2, 1:2.5 dilution in column 2) double pin-transferred (Dip Factor = 2) using the Kalypsys (Wako USA) pintool equipped with a 1536 pinhead for a [final] range of 186 nM - 114 uM.
3; Room temperature incubation.
4; Dispense 1 uL of substrate mixture from the Kohli lab [4x] […] DJC20 and [4x] 250 nM DJC23 into columns 1 to 48 .
5; Room temperature incubation.
6; Dispense 4 uL of substrate mixture [2x] 250 mM NaOH into columns 1 to 48.
7; Centrifugation step to remove bubbles.
8; Room temperature incubation
9a; Fluorescence signal (column label AID) was read using the EnVision plate reader. […]
For orientation: Quantitative high-throughput screening tests each substance at several concentrations.
As for `Cc1ccc(C)c(N2CCN(CCCNC(=O)c3cnn(-c4cccc(Cl)c4)c3C3CCN(C(=O)OC(C)(C)C)CC3)CC2)c1`, the result was inactive. With `Cc1cccc(OC(C)C(=O)N2CCC(c3nc4ccccc4o3)CC2)c1C` (stereo unspecified), the compound was called inactive. Consider `COc1ccc(-c2csc3nc(-c4ccc(C)cc4)oc(=O)c23)cc1OC`, for which the compound was classed as inactive. In the case of `COc1ccc(OCCCn2c(=O)oc3ccc(C)cc32)cc1`, the compound was called inactive. As for `Cc1ccc(Cl)cc1N(C)C(=O)c1cc2ccc3cccnc3c2[nH]1`, the compound was called inactive.

Turning to `COc1ccc(OC)c(NC(=O)Cn2c(=O)cc(C)c3c(C)nn(-c4cccc(Cl)c4C)c32)c1`, the compound was called inactive. As to `COc1ccccc1NC(=O)c1cc2cc3ccc(OC)c(Cl)c3nc2s1`, the outcome was inactive.

As for `Cc1ccc(C)c(CSc2cn(CCNC(=O)c3cccs3)c3ccccc23)c1`, the compound was classed as inactive.

As to `CCOc1ccc(NC(=O)CSc2nccn2-c2cccc(C)c2C)cc1`, the result was inactive. The same measure for `CCOc1ccc(S(=O)(=O)c2c(C(=O)c3ccc(C)c(C)c3)cnc3ccccc23)cc1`: “inactive”. Turning to `CCC1CCCCN1C(=O)CSc1nc(-c2ccc(OC)cc2)cc(C(F)(F)F)n1` (stereo unspecified), the result was inactive. For the compound `CCn1cc(C(=O)NCc2ccccc2OC)c(=O)c2cc(S(=O)(=O)N3CCCCC3)ccc21`, the outcome was inactive. On to `Cc1ccccc1OCC(=O)Nc1cccc(C(=O)OCc2cc(=O)n3c(C)csc3n2)c1`, for which the outcome was inactive. With `COc1ccc(CC(=O)N(Cc2nc(-c3ccc(C)cc3)no2)C(C)C)cc1`, the outcome was inactive. For `Cc1ccccc1-c1nc(CS(=O)CC(=O)N2CCN(c3cc(Cl)ccc3C)CC2)c(C)o1` (stereo unspecified), the compound was classed as inactive. The same measure for `CS(=O)(=O)N(Cc1ccccc1)c1ccc(C(=O)Nc2ccc(Cl)cc2)cc1`: “inactive”; for `CCOC(=O)c1cc(-c2ccc(C)cc2)n(CCC(=O)Nc2ccc(OC)c(OC)c2)c1C`: “inactive”. For `Cc1nc2c(-c3ccccc3)c(C)nn2c(C)c1CCC(=O)N1CCN(c2ccc(F)cc2)CC1` the value was “inactive”; for `C=Cc1ccc(CSc2nc(-c3ccc(C)cc3)nc3c2Cc2c(CO)cnc(C)c2O3)cc1`, “inactive”. Consider `CCc1ccc(CN(Cc2ccco2)C(=O)c2ccc(OC)cc2)cc1`, for which the result was inactive. For the compound `COc1ccc(CC(=O)NCC(c2cccs2)S(=O)(=O)c2ccc(Cl)cc2)cc1` (stereo unspecified), the compound was called inactive. In the case of `Cc1cc(N(C)Cc2ccccc2)n2nc(-c3ccc(C(C)(C)C)cc3)nc2n1`, the result was inactive. `Cc1cc(C)cc(Nc2nc3cc(Cl)c(Cl)cc3nc2-n2nc(C)cc2C)c1`: the call was inactive. As to `N#CC1=C2SCN(C3CCCCC3)CN2C(=O)CC1c1c(F)cccc1Cl` (stereo unspecified), the call was inactive. `Cc1c(C(=O)N(C)Cc2ccccc2)sc2nc(-c3ccc(F)cc3)cn12`: the compound was classed as inactive. Turning to `CCOC(=O)c1cccc(NC(=O)c2oc3c(c2C)-c2nn(CC)cc2CC3)c1`, the compound was called inactive. As to `COc1ccc(OCC(=O)NCC(c2ccc(Cl)cc2)N2CCCCC2)cc1` (stereo unspecified), the compound was called inactive. For the compound `CC1CCCCN1C(=O)c1ccc2c(c1)N(Cc1ccc(Cl)cc1)C(=O)c1ccccc1S2=O` (stereo unspecified), the compound was classed as inactive. With `Cc1ccc(Cl)cc1N1CCN(C(=O)Cn2cnc3nc4c(cc3c2=O)CCCC4)CC1`, the outcome was inactive. Consider `CC(C)(C)C1CCc2c(sc(NC(=O)c3ccccc3F)c2C(=O)NCc2ccco2)C1` (stereo unspecified), for which the outcome was inactive. For the compound `COc1ccc(C(=O)N2CCc3cc(OC)c(OC)cc3C2COc2ccccc2OC)cc1` (stereo unspecified), the compound was called inactive. For `COc1ccc(CCN2CCC(CNC(=O)c3cnn(-c4ccc(C)cc4)c3C3CCN(C(=O)OC(C)(C)C)CC3)CC2)cc1` the value was “inactive”; for `Cc1ccc(CNC(=O)C2CCCN(c3nc4ccccc4n4cccc34)C2)cc1` (stereo unspecified), “inactive”; for `COC(=O)c1ccc(CSc2nnc3ccc4ccccc4n23)cc1`, “inactive”. The same measure for `Cc1cccc(N2CCN(C(=O)c3cccn3-c3nnc(N4CCCCC4)s3)CC2)c1C`: “inactive”; for `Cc1ccc(-c2cn(-c3cccc(Cl)c3)c(S(=O)(=O)CC(=O)Nc3cccc(C)c3)n2)cc1`: “inactive”; for `Cc1ccc2c(c1)C(c1ccc(F)cc1)N(C(=O)COc1ccc(Cl)cc1Cl)CC(=O)N2` (stereo unspecified): “inactive”.

As to `CCC(C(=O)N1CCN(c2ccccc2)CC1)n1nc(C)n2c(cc3sccc32)c1=O` (stereo unspecified), the call was inactive.

As to `CCOc1ccccc1CNC(=O)c1cnc2sc(N3CCCCCC3)nn2c1=O`, the compound was classed as inactive.

Consider `COc1ccc(N2CCN(C(=O)c3nn(C)c4c3CSc3ccccc3-4)CC2)cc1`, for which the compound was called inactive. With `Cc1cccn2c(=O)c3cc(C(=O)N(Cc4ccccc4)C(C)C)sc3nc12`, the call was inactive.

On to `CCCCN(CC)CCNC(=O)C1CCN(c2nnc(C)c3c(C)n(-c4ccc(C)cc4)nc23)CC1`, for which the compound was classed as inactive. The same measure for `CCOC(=O)c1c(C)oc2nc(C)nc(N(CC(C)C)CC(C)C)c12`: “inactive”; for `CCCN(CCC)CCNC(=O)c1cc2c(-c3ccc(Cl)cc3)nn(C)c2s1`: “inactive”; for `CCCCN(CCCC)CC(O)Cn1cc(/C=C/C(=O)c2ccccc2)c2ccccc21` (stereo unspecified): “inactive”. On to `COc1cccc(N2CCN(C(=O)c3cnn(-c4ccc(C)cc4C)c3C3CCN(C(=O)OC(C)(C)C)CC3)CC2)c1`, for which the result was inactive.
